# Only a selection was taken, and hits are over-represented in it overall.
# nsP2pro inh: blocks chikungunya virus nsP2 protease peptide cleavage. AID 1964107. hit rate 1.1% among 31,000. FRET peptide cleavage, nsP2pro, fluorescence 1 h. Potency, µM (highest dose often 24.9 µM), for the others: top-dose activity change, negative = inhibition, most hits filed as inhibitors; also: nearly all actives have a fitted effect of over 60% in size
#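 Purified recombinant nsP2pro (150 nM final) in 10 mM Tris-HCl pH 8.0 with 0.01% Tween 20 was preincubated 15 min at room temperature with compound (7 concentrations, up to 25 uM). FRET peptide 2 substrate (2.5 uM final) was then added; fluorescence was read after 1 h.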
# CHIKV nsP2 cell: secondary cell-based test for CHIKV nsP2 protease inhibitors. shares compounds with nsP2pro inh. cell-based CHIKV nsP2 protease reporter assay. Potency, µM (doses to about 51.1 µM), for inactives: top-dose activity change, negative = inhibition, actives largely listed as inhibitors. hit rate 10% among 450; also: nearly all actives have a fitted effect of over 70% in size
# NSP2 full ctr: selectivity test for CHIKV nsP2 protease inhibitors: full-length NSP2. Potency, µM (highest dose often 50.7 µM), without a hit: at the highest dose activity change, negative = inhibition, hits mostly inhibitors. shares compounds with nsP2pro inh. Full-length CHIKV NSP2 protease enzymatic counterscreen. hit rate 39% among 410; also: nearly all actives have a fitted effect of over 65% in size
# Furin counter: human furin inhibition, counterscreen for nsP2pro inhibitors; AID 1964102; Potency, µM (highest dose often 50.6 µM), without a hit: at the highest dose activity change, negative = inhibition, usual class: inhibitors; hit rate 6% among 410; shares compounds with nsP2pro inh; Recombinant human furin enzymatic counterscreen, fluorogenic substrate
# NS23 peptide cs: blocks CHIKV nsP2 protease cleavage of endogenous NS2/3 peptide; Purified CHIKV nsP2 protease, endogenous NS2/3 peptide cleavage; shares compounds with nsP2pro inh; hit rate 34% among 410; Potency, µM (doses to about 51 µM), inactives show at the top dose activity change, negative = inhibition, most hits filed as inhibitors; also: nearly all actives have a fitted effect of over 55% in size
# Papain counter: inhibits papain in a CHIKV nsP2 protease selectivity counterscreen; shares compounds with nsP2pro inh; purified papain protease activity, enzymatic inhibition; Potency, µM (doses to about 51 µM), inactives show at the top dose activity change, negative = inhibition, actives largely listed as inhibitors; hit rate 5% among 410
# nsP2pro confirm: CHIKV nsP2 protease inhibition, confirmatory qHTS; shares compounds with nsP2pro inh; CHIKV nsP2 protease enzymatic activity, qHTS; Potency, µM (doses to about 25.5 µM), inactives show top-dose activity change, negative = inhibition, usual class: inhibitors; hit rate 43% among 410; also: nearly all actives have a fitted effect of over 75% in size
# HCV NS3 4A cs: selectivity counter-screen for CHIKV nsP2 protease inhibitors: HCV NS3/4A; shares compounds with nsP2pro inh; HCV NS3/4A protease biochemical counterscreen; Potency, µM (series often up to 50.9 µM), hits mostly inhibitors; hit rate 20% among 410; AID 1964106; also: nearly all actives have a fitted effect of over 55% in size
# The depositor's hits bear a star; i = inactive; ? = inconclusive; ! = repeats disagree; [ ] = dose if it differs, or a comment. Calls follow the shape of the full dose curve. % is scaled to controls: 0 for no effect and ±100 for the full control effect; potency is read from the fitted curve at half-maximal effect.
SMILES,nsP2pro inh,others
c1csc(CNc2ncnc3ccc(-c4ccc5c(c4)OCO5)cc23)n1,1%,
COc1ccc(CC(=O)N2C[C@@H]3C[C@H](C2)c2c(-c4ccc(NC(C)=O)cc4)ccc(=O)n2C3)cc1,-5%,
CC(=O)OCC1=C(C(=O)O)N2C(=O)[C@@H](NC(=O)[C@H](N)c3ccccc3)[C@H]2SC1,-19%,
C=CC(=O)N1C/C(=C\c2ccc([N+](=O)[O-])cc2)C(=O)/C(=C/c2ccc([N+](=O)[O-])cc2)C1,3.5µM*!,CHIKV nsP2 cell=?;NSP2 full ctr=?;Furin counter=-14%;NS23 peptide cs=2.9µM*;Papain counter=-14%;nsP2pro confirm=?;HCV NS3 4A cs=i
COc1ccc(S(=O)(=O)Nc2cccnc2Nc2ccc(O)cc2)cc1,?,CHIKV nsP2 cell=-8%;NSP2 full ctr=8%;Furin counter=-13%;NS23 peptide cs=i;Papain counter=-9%;nsP2pro confirm=1%;HCV NS3 4A cs=i
COC(=O)N[C@H](C(=O)N1CC2(CC2)C[C@H]1c1ncc(-c2ccc3c(c2)C(F)(F)c2cc(-c4ccc5nc([C@@H]6[C@H]7CC[C@H](C7)N6C(=O)[C@@H](NC(=O)OC)C(C)C)[nH]c5c4)ccc2-3)[nH]1)C(C)C,4%,
CN1CCc2cccc3c2[C@H]1Cc1ccc(O)c(O)c1-3,3.1µM*,CHIKV nsP2 cell=?;NSP2 full ctr=26µM*;Furin counter=23µM*;NS23 peptide cs=16µM*;Papain counter=14%;nsP2pro confirm=5µM*;HCV NS3 4A cs=i
COc1ccccc1CN[C@H]1CCCN[C@H]1c1ccccc1,-4%,
O=C(c1ccncc1)N1CCCC(Cc2noc(-c3cnccn3)n2)C1 (stereo unspecified),-3%,
Cc1ccnc(NC(=S)NC2CN(c3cccc(C(F)(F)F)c3)C2)c1,2%,
O=C(O)CC[C@@H]1CN(C(=O)c2ccc(CO)o2)CC[C@@H]1N1CCOCC1,i,
CN1CCN(c2ccc(Nc3cc(-c4cccc(-n5ccc6cc(C7CC7)cc(F)c6c5=O)c4CO)cn(C)c3=O)nc2)CC1,?,CHIKV nsP2 cell=141%;NSP2 full ctr=47%;Furin counter=-18%;NS23 peptide cs=i;Papain counter=?;nsP2pro confirm=125%;HCV NS3 4A cs=i
O=S(=O)(N[C@H]1[C@H](O)[C@H](O)C[C@@H]1c1ccc(C(F)(F)F)nc1)c1ccc(Cl)cc1,-10%,
C/C=C/C=C/C(=O)OC1CC/C=C/C(O)C(O)C(CCC)OC1=O (stereo unspecified),?,CHIKV nsP2 cell=-1%[33.5 µM];NSP2 full ctr=-2%[33.5 µM];Furin counter=-3%[33.5 µM];NS23 peptide cs=-5%[33.5 µM];Papain counter=?;nsP2pro confirm=-20%[16.7 µM];HCV NS3 4A cs=i
Cc1c(C(=O)OCC2CCCC2)[nH]c2c1C(=O)CC(c1ccco1)C2 (stereo unspecified),4µM*,CHIKV nsP2 cell=?;NSP2 full ctr=-15%;Furin counter=-4%;NS23 peptide cs=-5%;Papain counter=-4%;nsP2pro confirm=8%;HCV NS3 4A cs=i
O=[N+]([O-])c1cc(S(=O)(=O)Nc2ccc(O)c3ccccc23)ccc1Cl,5µM*,CHIKV nsP2 cell=?;NSP2 full ctr=16µM*;Furin counter=-18%;NS23 peptide cs=12µM*;Papain counter=?;nsP2pro confirm=5.7µM*;HCV NS3 4A cs=i
O=C(Cc1ccc(Cl)c(Cl)c1)Nc1ccc([S+](=O)([O-])Nc2ncn[nH]2)cc1,1%,
Cc1coc2c1C(=O)C(=O)c1c-2ccc2c1CCCC2(C)C,?,CHIKV nsP2 cell=-8%;NSP2 full ctr=12µM*;Furin counter=-15%;NS23 peptide cs=?;Papain counter=?;nsP2pro confirm=?;HCV NS3 4A cs=i
CC(=O)NCCC(=O)N1CCC2(CC1)CC(NC(C)=O)c1ccccc12 (stereo unspecified),-13%,
Cc1noc(C)c1Cc1ccc(C(=O)NC2CCc3nnc(C)n3CC2)o1 (stereo unspecified),-16%,
COc1ccc(C(=O)Nc2ccc(S(=O)(=O)N(Cc3ccccc3)c3ccccc3)cc2)cc1,-7%,
CN(C)CCc1c[nH]c2ccc(CN3CCN(C)S3(=O)=O)cc12,?,CHIKV nsP2 cell=14%;NSP2 full ctr=-4%;Furin counter=2%;NS23 peptide cs=-6%;Papain counter=0%;nsP2pro confirm=-25%;HCV NS3 4A cs=i
CC(C)N(CCC(=O)c1ccc2ccccc2c1)Cc1ccccc1,0.56µM*,CHIKV nsP2 cell=?;NSP2 full ctr=0.92µM*;Furin counter=-12%;NS23 peptide cs=5.8µM*;Papain counter=96%;nsP2pro confirm=0.5µM*;HCV NS3 4A cs=i
C=C[C@]1(C)C[C@H](O)[C@H]2C(=C)C(=O)O[C@@H]2[C@H]1C(=C)CO,?,CHIKV nsP2 cell=?;NSP2 full ctr=?;Furin counter=-4%;NS23 peptide cs=-23%;Papain counter=-10%;nsP2pro confirm=?;HCV NS3 4A cs=i
C[C@@H](NC(=O)c1cc(C(=O)N[C@@H](Cc2ccccc2)[C@H](O)CNC2CC2)cc(N(C)S(C)(=O)=O)c1)c1ccccc1,9%,
SMILES,nsP2pro inh,others
Cc1ccc(NC(=O)CN2C(=O)N/C(=C\c3cccn3-c3ccc(C(=O)NC#N)cc3)C2=O)cc1,i,
COc1cccc(CNc2ccc(S(=O)(=O)Nc3cnc4ccccc4c3)cc2)c1O,i,
C=C(C)C(=O)O[C@H]1[C@H]2C(=C)C(=O)O[C@@H]2C[C@@H](C)[C@@H]2O[C@@H]2C(=O)[C@](C)(O)[C@@H]1OC(=O)C(=C)C,-3%[10 µM],
COC(=O)CNC(=O)c1cc(-c2ccc(Cl)cc2Cl)c2cnn(C)c2n1,i,
CC[C@H](C)/C=C(C)/C=C/C1=CC2=CC(=O)[C@]3(C)OC(=O)[C@@H](C(C)=O)[C@@H]3C2=CO1,?,CHIKV nsP2 cell=2%[33.5 µM];NSP2 full ctr=?;Furin counter=-22%[33.5 µM];NS23 peptide cs=?;Papain counter=41%[33.5 µM];nsP2pro confirm=?;HCV NS3 4A cs=i
O=C(NC1CCCCC1)N[C@H]1CO[C@H]2[C@@H]1OC[C@@H]2n1nnnc1-c1ccc2c(c1)OCO2,2.8µM*,CHIKV nsP2 cell=-11%;NSP2 full ctr=18µM*;Furin counter=16µM*;NS23 peptide cs=16µM*;Papain counter=-2%;nsP2pro confirm=4.5µM*;HCV NS3 4A cs=?
Nc1nc(NCc2ccc(-c3ccnc(C(F)(F)F)c3)cc2)c2ccccc2n1,-20%,
CC1=C(C(=O)O)N2C(=O)[C@@H](NC(=O)[C@H](N)c3ccc(O)cc3)[C@H]2SC1,-23%,
COC(=O)c1c(NC(=O)CCCOc2cccc(C)c2)sc2c1CCC(C)C2 (stereo unspecified),-20%,
CC(C)(C)OC(=O)N1CCC(c2c(C(=O)NCCc3ccccc3)cnn2-c2ccc(F)cc2F)CC1,4%,
COc1ccc2c(c1)c(CN1CCOCCNC(=O)CC1)cn2C,-19%,
CC(C)(C)OC(=O)N1CCN(c2cnc(NCc3ccc(-c4ccc(C#N)cc4)o3)nc2)CC1,-16%,
CCC(C(=O)N1CCC2(CCC(=O)N(Cc3ccccn3)C2)CC1)n1cccn1 (stereo unspecified),4%,
O=S(=O)(Nc1nccs1)c1ccc(NCc2ccc(Br)cc2O)cc1,-16%,
CCS(=O)(=O)c1ncc(Cl)c(C(=O)Nc2ccccc2)n1,72%,
N#Cc1ccnc(N2C(=O)CC[C@H]2C(=O)N(c2cncc(F)c2)[C@H](C(=O)NC2CC(F)(F)C2)c2ccccc2Cl)c1,?,CHIKV nsP2 cell=?;NSP2 full ctr=-24%;Furin counter=-3%;NS23 peptide cs=-4%;Papain counter=-7%;nsP2pro confirm=-9%;HCV NS3 4A cs=?
COCC1CN(Cc2cccc(OC(F)(F)F)c2)CC12CCNCC2 (stereo unspecified),-2%,
OC[C@H]1O[C@@H](OCCc2ccc(O)cc2)[C@H](O)[C@@H](O)[C@@H]1O,37%,
CC(=O)c1cccc(NC(=O)OC[C@H]2C[C@@H]3CCN2C[C@@H]3c2cc(C3CCCC3)nc(C)n2)c1,i,

# Compound activity from PubChem.
